94 compounds from PubChem BioAssay AID588334 (Broad Institute, 2011) can be followed below.

Structures are written as SMILES. In all, about 300,000 compounds went through this assay and about 2,300 (0.77%) were called active. Shown is part of a subset that was picked to be rich in actives. Unmarked numbers belong to inactive results.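 The calls were made as follows: active = mean activation of at least 80% with every replicate also reaching 80%; inconclusive = mean reaches 80% but some replicate falls short; inactive = the rest.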

The nature of this assay: activators of MITF-driven TRPM1 promoter reporter, primary screen, cell-based, SK-MEL-5, luciferase, single point (AID 588334).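 Also: 0% = neutral control wells and 100% = parthenolide positive control wells.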 The conditions noted are these: SK-MEL-5 TRPM1-promoter luciferase, 24 h; at 12.5 µM; stronger effect = higher value; % of positive control, neutral wells = 0.
Consider `CCOc1ccc(C(=O)Nc2ccncc2)cc1`, for which the activation is 41.4%.

Take `O=C(CC1SCCNC1=O)Nc1ccc(Cl)cc1` (centres undefined): the activation is 26.1%. As for `Brc1ccc(-c2nnc(-c3ccccc3)o2)o1`, the activation is 48.3%.

As for `COc1ccc(OCc2cc(C(=O)NCC3(C)COC3)no2)c(Cl)c1`, the activation was 37.2%.

As for `NC1=NOC(=O)C1C1CCCCC1` (centres undefined), the activation was -0.578%. In the case of `Cc1ccccc1OCC(=O)Nc1ccc(S(=O)(=O)N2CCOCC2)cc1`, the activation was -5.13%. The figure for `O=C(c1noc2c1CCCC2)N1CCc2ccccc2C1` is 127% (active). Then `CCOc1ccc(/C=C(/C#N)c2nnc(N3CCOCC3)n2-c2ccccc2)cc1OC`, with -2.3%; and `O=C(CSc1ccc(-c2ccco2)nn1)Nc1cccc(F)c1`, with 13.2%.

For `CC(C)(C)OC(=O)N(Cc1ccccc1)Cc1ccc(OCc2cccc(NC(=O)c3ccccc3)c2)cc1`, the activation was -13.4%.

On to `CNN/C(N=Cc1ccc([N+](=O)[O-])s1)=N\S(=O)(=O)c1cc(C)c(Cl)cc1SCc1ccccc1`, for which the activation is -22.7%. Consider `CSCCC(NS(=O)(=O)c1ccc(C)cc1)C(=O)N(C)CC(=O)Nc1ccccc1Br` (centres undefined), for which the activation is -13.8%.

In the case of `c1ccc(CCc2nc(-c3ccncc3)no2)cc1`, the activation is 57.8%. The figure for `O=[N+]([O-])c1cccc(C2=NCCS2)c1` is -11.6%. As to `O=C(NN=Cc1ccccc1O)NN=Cc1ccccc1O`, the activation was -21.8%.

Take `COc1ccc2c(c1)C(=O)CC(c1ccccc1)O2` (centres undefined): the activation was 54.8%. Take `Cc1cc(/C=C2/SC(=O)N(CC(=O)OC(C)C)C2=O)c(C)n1C`: the activation is 97.9% (active). Then `NC(=O)c1ncn([C@@H]2O[C@H](CNCc3cnc(N4CCOCC4)s3)[C@@H](O)[C@H]2O)n1`, with -0.075%. Then `O=C(NCCC(=O)N1O[C@@H]2C=C[C@H]1C2)OCC1c2ccccc2-c2ccccc21`, with 12.3%; and `N#CC(=C1SC=CS1)c1nc(-c2ccccc2)cs1`, with 47.6%. The figure for `NC(=O)C1CCN(C(=O)c2cc(S(=O)(=O)N3CCN(c4ccccc4)CC3)ccc2Cl)CC1` is -3.4%; for `CCOc1ccc(Cn2nnc(C(=O)NCc3ccccc3)c2N)cc1` it is 0.298%.

As for `CN(C)C(=O)CCc1ccc2c3c([nH]c2c1)[C@]1(CCc2ccccc2)[C@@H](C(=O)N2CCCCC2)C[C@H](CC(=O)NCCC2=CCCCC2)C(=O)N1CC3`, the activation was -16.1%.

With `CCCCOc1ccc(-c2nnc(-c3ccco3)o2)cc1`, the activation was 30.3%. Then `Cc1ccccc1C(=O)Nc1ccccc1Sc1ccccc1`, with -5.99%; and `O=C(C[C@H]1C[C@H](C(=O)N2CCOCC2)[C@@]2(CCC3CCCC3)c3[nH]c4ccc(Cl)cc4c3CCN2C1=O)NCc1ccco1`, with -16.1%; and `Cc1cccc(NC(=O)COc2ccc(Br)cc2C)n1`, with 198% (active). The figure for `COc1ccccc1C(=O)Nc1ccc(C)c(S(=O)(=O)N2CCCCC2)c1` is -6.44%; for `O=c1c(Cl)c(NC2CC2)cnn1-c1ccccc1` it is 6.24%; for `CCC(CO)Oc1cc(NCc2ccccc2)c2ncn(C3CCCC3)c2c1` (centres undefined) it is 9.77%. Take `CC(=O)c1sc(N/N=C/c2ccc(C(C)C)cc2)nc1C`: the activation is 94.8% (active). Then `COc1ccc(-c2ccc3c(c2)C2CC3CCN2CCC#N)cc1` (centres undefined), with 0.239%. `O=C(Nc1cccc(F)c1)NC1CCCc2ccccc21` (centres undefined): the activation was 11.6%. Then `Cc1ccc(C(=O)NC(=S)Nc2ccccc2C)cc1`, with 51.8%; and `Cc1cc(OCc2cc(C(=O)NCc3cc(C(C)C)no3)no2)cc(C)c1Cl`, with 84.2% (active).

For `O=c1[nH]c2c(c(=O)n1-c1ccccc1)CCO2`, the activation is 1.65%. The figure for `COC(=O)Cc1c(C)c2ccc(OCC(=O)NCc3ccc4c(c3)OCO4)cc2oc1=O` is -3.93%; for `Cc1ccc(NC(=O)C(=O)NCc2ccco2)c(C)c1` it is 72.2%; for `Cc1ccn(-c2cccc(-n3ccc(C)n3)n2)n1` it is 119% (active). Then `CCOc1cccc(C(=O)Nc2nnc(-c3cccs3)s2)c1`, with 25.8%. The figure for `O=C(Nc1ccccc1)c1ccc2c(c1)OCCCO2` is 24.5%; for `CC(C(=O)N1CCc2ccccc21)N(C)CC(=O)Nc1ccc(F)cc1` (centres undefined) it is 13.5%; for `COc1cccc2[nH]c(C(=O)NCCc3ccccc3)cc12` it is 110% (active).

As to `O=C(OCCOc1ccccc1Cl)c1cc(S(=O)(=O)N2CCCCC2)ccc1N1CCOCC1`, the activation was -10.6%.

Regarding `CC(C)(C)c1ccc(/C=C/C(=O)NCCCn2ccnc2)cc1`, the activation was -9.17%. Then `CCc1ccc(NC(=O)Cn2nnc(C(=O)NCc3ccc4c(c3)OCO4)c2N)cc1`, with -0.586%; and `COc1ccc2sc(-c3ccc(N(C)C)cc3)c(-c3ccc4cc[nH]c4c3)c2c1`, with 102% (active); and `O=S(=O)(Nc1ccc2ccccc2c1)N1CCCCC1`, with 3.28%. Then `Cc1cc([N+](=O)[O-])ccc1NC(=O)C1CCCO1` (centres undefined), with -1.67%; and `Cc1nc(NC(=O)c2ccc3c(c2)OCCO3)ccc1Br`, with 122% (active). Then `C=CC(=O)Nc1ccc(Nc2ccnc(Nc3ccc(N4CCN(C)CC4)cc3)n2)cc1`, with -13.2%; and `O=C(CN1CCN(c2ccccn2)CC1)N1CCc2ccccc21`, with 19.8%. As for `Cc1cccc(C)c1NC(=O)CNC(=O)c1ccc2c(c1)OCCO2`, the activation is 4.28%.

As to `CN(C(=O)c1cccc(NC(=O)Cc2ccc(NC(=O)C3CCCN(C(=O)C4CC4)C3)cc2)c1)C1CC1` (centres undefined), the activation was -7.94%. The figure for `c1csc(-c2nc(-c3ccncc3)no2)c1` is 113% (active). Then `Cc1ccc(Nc2c(O)nc[nH]c2=O)cc1C`, with -6.95%; and `CC1C(C)N(C(=O)CCl)c2ccccc2N1C(=O)CCl` (centres undefined), with -89.8%; and `O=C(CSCc1ccccc1)N1CCc2ccccc21`, with 95% (active). As for `C/C(=N\Nc1ccccc1)c1cccs1`, the activation is -5.68%. Then `CCS(=O)(=O)Nc1ccc(C(=O)NCCSc2ccccc2)cc1`, with 82.4% (active); and `COC(=O)c1ccc(CNC(=O)Cn2cc(C)c(=O)[nH]c2=O)cc1`, with 2.68%; and `Cc1c(C(N)=O)sc2ncn(CCOc3ccccc3)c(=O)c12`, with 17.3%. The figure for `CN(C)c1ccc(CSc2ccccc2)cc1` is 106% (active); for `CSCCC(NC(=O)COc1ccccc1)C(=O)N1CCN(c2cccc(C(F)(F)F)c2)CC1` (centres undefined) it is 8.6%.

Turning to `C=CCOC(=O)N1CCC2CC1c1cc(-c3ccc(OC)cc3)ccc12` (centres undefined), the activation is -2.99%. Take `COCCCNC(=S)NC(=O)c1ccccc1`: the activation is 17.9%.

With `Cc1ccnc(NC(=O)c2ccc(NC(=O)c3ccco3)cc2)c1`, the activation is 109% (active). Take `COc1ccc(-c2csc(-c3cccs3)n2)cc1OC`: the activation was 56.3%. Then `COc1ccc(/C=C2/CCCc3ccccc3C2=O)cc1`, with 39.3%. Then `Cc1ccc(NC(=O)c2oc(=O)c3ccccc3c2-c2ccccc2)c(C)c1`, with -8.24%; and `CN(CCc1ccccc1)C(=O)c1cccc(NC(=O)Cc2cccc(NC(=O)C3CCCN(C(=O)C4CCC4)C3)c2)c1` (centres undefined), with -9.62%. `COc1ccc(S(=O)(=O)N(C)C)cc1NC(=O)CSc1ncccn1`: the activation was 0.656%.

`CCCCNCCS(=O)(=O)NCc1ccccc1`: the activation is 11.7%. Regarding `O=C(/C=C/Nc1ccccc1)c1cnc(-c2ccccc2)s1`, the activation is 37.6%. Then `O=C(NCCC1=CCCCC1)C1CCN(Cc2cnn(-c3ccccc3)c2-n2cccc2)CC1`, with 11.4%; and `CC(C)CNC(=O)c1cc(-c2ccc(Br)cc2)on1`, with 124% (active); and `O=C(COC(=O)c1ccc2c(c1)OCCO2)NCc1ccccc1Cl`, with 4.3%. Then `Cc1ccc(S(=O)(=O)N2CCN(C(=O)CN3C(=O)NC(C)(c4ccc(Cl)cc4)C3=O)CC2)c(C)c1` (centres undefined), with 3.72%. The figure for `Nc1nnc(SCn2nnc3ccccc3c2=O)s1` is -7.75%.

On to `O=C(O)C1CCCCC1C(=O)Nc1ccc(Cl)cc1` (centres undefined), for which the activation is 20.2%.

In the case of `CS(=O)(=O)N1CCN(C(=O)Cc2ccccc2)CC1`, the activation is -6.87%. The figure for `CCC(=O)c1cc(F)ccc1OCC(=O)Nc1ccc2c(c1)OCCO2` is 22.6%. The figure for `COc1cccc(NCCC(=O)c2cccc([N+](=O)[O-])c2)c1` is 85.6% (active); for `C[C@H](O)[C@@H]1C(=O)N2CCc3ccc(N4CCOCC4)cc3[C@@H]2C[C@@H]1N(C)C(=O)C(C)(C)C` it is 3.72%. Then `CC(=O)Nc1ccc(-c2csc(NC(=O)Nc3ccccc3)n2)cc1`, with -48.4%; and `FC(F)(F)c1cccc(Nc2ncnc3ccccc23)c1`, with 0.633%; and `Cc1nnsc1C(=O)N/N=C/c1cccc(C(F)(F)F)c1`, with 15.6%. Consider `Cc1ccc(OCCNC(=O)c2cccc(S(=O)(=O)N3CCN(Cc4ccccc4)CC3)c2)cc1`, for which the activation is -0.856%. Then `Cc1ccccc1Nc1nc(-c2cccnc2)cs1`, with 97.6% (active); and `CCC(CO)Oc1cc(NC(=O)c2cccc3ccccc23)c2ncn(C(C)C)c2c1` (centres undefined), with -4.63%. Regarding `Cc1occc1C(=O)Nc1nnc(-c2ccncc2)s1`, the activation was 23%. Then `COc1ccc(CCNC(=O)c2ccccc2OCc2ccccc2)cc1`, with -7.11%; and `COc1cc(OC)cc(-c2cc3ccc(F)cc3cn2)c1`, with 111% (active).

Turning to `CC(C)Cc1cc(C(=O)Nc2cc(Br)ccc2O)no1`, the activation was 42.2%.
